High-throughput results: PubChem BioAssay, several laboratories
tim23-1 inh: tim23-1 yeast growth inhibition | S. cerevisiae tim23-1 growth, BacTiter-Glo luminescence, 24 h | AID 463212 | 330,000 compounds, 1.3% hits | inhibition, % at 20 µM;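 active = growth inhibition of the mutant yeast at or above 50%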;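 note: temperature-sensitive mutant grown at 25 °C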
SKKanGAS inh: inhibitors of SKKanGAS S. pyogenes growth in kanamycin (SK-promoter or general growth effect); 300,000 compounds, 1.3% hits; inhibition, % at 7.5 µM; BacTiter-Glo, 6 h;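 active = mean replicate score, as percent of positive control median, at least 50; inconclusive = mean below 50 but one replicate at or above 50; inactive = mean and every replicate below 50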;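 note: strain carries kanamycin resistance gene driven by streptokinase promoter and grows in 40 µg/ml kanamycin; loss of luminescence reflects streptokinase promoter inhibition or plain growth inhibition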
PfHsp90 set2: reduces growth (ATP signal) of yeast expressing P. falciparum Hsp90; AID 504621; S. cerevisiae expressing PfHsp90, BacTiter-Glo ATP, 48 h; yeast lacking PDR1 and PDR3 efflux regulators; 310,000 compounds, 0.32% hits; inhibition, % at 9.4 µM;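 active = every replicate shows inhibition above about 80%, whatever the replicate mean, limit read from the data; inconclusive = mean inhibition reaches the set limit but some replicate falls short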
TIM10 inh: inhibits growth of TIM10 yeast strain; S. cerevisiae TIM10 strain growth, BacTiter-Glo luminescence, 24 h; inhibition, % at 10 µM; 330,000 compounds, 1.4% hits; AID 463195;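 active = inhibition of 40% or more at the single tested concentration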;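 note: wild-type TIM10 isogenic control strain grown at permissive 25 °C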
tim10-1 inh: growth inhibitors of tim10-1 mutant yeast; S. cerevisiae tim10-1 ts strain growth, BacTiter-Glo, 24 h; inhibition, % at 20 µM; 330,000 compounds, 2.2% hits; AID 463190;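 active = inhibition of at least 40%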;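 note: mutant grown at 25 °C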
tim23-1 confirm: confirmation of tim23-1 mutant yeast growth inhibitors; inhibition, % at 20 µM; 4,400 compounds, 83% hits; S. cerevisiae tim23-1 growth, BacTiter-Glo luminescence, 24 h; AID 463218; shares compounds with tim23-1 inh;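 active = inhibition above about 39% in either of two replicate wells at 20 µM, limit read from the data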;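 note: temperature-sensitive tim23-1 mutant grown at 25 °C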
A number is an active result; 0 = inactive; ? = inconclusive; - = not tested or not shown; + = active, no number. In the library only some 4.4% were active in any assay of this set; here they are far more common.

SMILES	tim23-1 inh	SKKanGAS inh	PfHsp90 set2	TIM10 inh	tim10-1 inh	tim23-1 confirm
O=C(N/N=C/c1cccc(F)c1)c1csc2c1CCCC2	63	0	0	0	0	62
O=C(Nc1ccc(Cl)c(Cl)c1)c1ccc(Cl)c(Cl)c1	0	0	0	0	0	-
Cc1ccccc1NC(=O)COC(=O)c1ccc(S(=O)(=O)N2CCCC2)cc1	0	-	0	0	0	-
Cc1nn(CC(=O)NCCCN2CCCC2=O)c(C)c1[N+](=O)[O-]	0	-	-	0	0	-
CCc1cc(C(=O)c2ccc(C)cc2)c(NC(=O)CCl)s1	50.3	0	0	0	0	49.0
C/C(=N\NC(=O)c1cccc(Br)c1)c1ccccn1	52	110	0	0	0	0
Fc1ccc(CSc2nc3ccccc3[nH]2)c2ccccc12	56	50	0	0	0	55
Cc1nc(NCCc2ccccc2)c2oc3ccccc3c2n1	60.7	0	0	0	0	41.1
CC(C)[C@@H](N)C(=O)N/N=C/c1ccc2ncccc2c1	0	0	0	0	0	-
COC(=O)[C@H](CC(C)C)NC(=O)c1cc2c(cn1)[nH]c1ccccc12	59	0	0	0	0	63
COc1cc(C(=O)Nc2cccc(S(=O)(=O)NCc3ccco3)c2)cc(OC)c1OC	0	-	0	0	0	-
CC1CCN(c2ccc(NC(=O)c3ccc([N+](=O)[O-])o3)cc2)CC1	56	0	-	0	0	0
COc1ccc2c(c1)[C@H]1[C@H](CO2)[C@H](c2ccccc2)[C@]2(C)C(=O)Nc3ccc(C)cc3C(=O)N12	51	-	+	0	0	43
O=C(Nc1ccccn1)c1ccc2c(c1)S(=O)(=O)c1ccccc1C2=O	0	0	0	0	0	-
C=C1c2cccc(O)c2C(=O)C2C(=O)[C@]3(O)C(=O)C(C(N)=O)C(=O)[C@@H](N(C)C)[C@@H]3[C@@H](O)[C@H]12 (stereo partly specified)	0	-	0	0	0	-
CSC1=N/C(=C\c2ccc(C)cc2)C(=O)S1	61.3	0	0	0	0	56.3
O=C(Nc1ccccc1Cl)C1C(c2ccccc2)C1(Cl)Cl (stereo unspecified)	0	0	0	0	0	-
CCOc1ccc(CNC(=O)c2ccc3nc(N4CCOCC4)sc3c2)cc1	0	0	0	0	0	-
COc1ccccc1[C@H]1C(c2ccc(F)cc2)=NN(c2ccccc2)[C@@H]1CO	54.6	-	0	0	0	0
O=C(N/N=C/c1ccccc1F)c1csc2c1CCCC2	0	0	0	0	0	-
CSc1ncccc1C(=O)Nc1cccc(S(=O)(=O)N2CCCCC2)c1	0	-	0	0	0	-
COc1ccc(C(NC(C)=O)c2nccc3cc(OC)c(OC)cc23)cc1OC (stereo unspecified)	0	0	0	0	0	-
O=[N+]([O-])c1cc(O)c2ncccc2c1	66.9	?	-	0	0	70.2
CCn1c(=N)n(CCOc2ccc(OC)cc2)c2ccccc21	0	0	0	0	0	-
O=C(/C=C/c1ccccc1)Oc1cccc2cccnc12	53.5	0	0	0	0	43.3
SMILES	tim23-1 inh	SKKanGAS inh	PfHsp90 set2	TIM10 inh	tim10-1 inh	tim23-1 confirm
Cc1ccccc1C(=O)NC1CCN(CC(=O)NC2CCCCC2)CC1	0	0	0	0	0	-
Clc1c2c(nc3ccccc13)CCC2	0	0	0	0	0	-
CCCCCOC(=O)Cc1c(C)nc(-c2ccccc2)[nH]c1=O	54	0	0	0	0	52
COc1ccc2c(c1)OC[C@H]1[C@H]2N2C(=O)c3cc(C)ccc3NC(=O)[C@@]2(C)[C@H]1c1ccccc1	51	-	104	0	0	58
COCCCNC(=O)c1ccc(S(=O)(=O)c2ccc(Cl)cc2)c(NC(C)=O)c1	0	0	0	0	0	-
Brc1ccc(-n2cnc(-c3ccccc3)c2)cc1	55	0	0	0	0	51
CCN1CCN(S(=O)(=O)c2ccc(OC)c(NC(=O)c3ccccc3)c2)CC1	0	0	0	0	0	-
COCCOC(=O)C(C#N)c1nc2ccccc2nc1N1CCN(Cc2ccccc2)CC1 (stereo unspecified)	0	0	0	0	0	-
CCCCN(C(=O)c1ccc2c(c1)OCO2)c1c(N)n(CCCC)c(=O)[nH]c1=O	52	0	-	0	0	53
O=C(CN1CCCCC1)Nc1nnc(-c2ccc([N+](=O)[O-])cc2)s1	91	0	0	0	0	0
O=C(NNC(=S)NC(=O)c1ccccc1[N+](=O)[O-])c1ccccc1Cl	0	0	0	0	0	-
CCCCN1C(=O)C(=O)c2cc(Cl)ccc21	59	-	0	0	0	55
C=CCOc1ccc(/C=C2\SC(=S)N(NS(=O)(=O)c3ccccc3)C2=O)cc1	60.4	0	0	0	0	55.7
CCCCNc1c(-c2ccc(OC)c(SC(C)CC)c2)nc2ccc(C)cn12 (stereo unspecified)	54	-	0	0	0	41
CCCCn1c(N)c(N(CC)C(=O)c2cc3c(s2)CCCCC3)c(=O)[nH]c1=O	0	0	0	0	0	-
CC(C)c1nc2ccccn2c1NC1CCCCC1	0	0	0	0	0	-
COC(=O)N/N=C/c1cc(Br)ccc1O	0	0	0	0	0	-
Cc1cc(C)c2[nH]c(O)c(N=NC3=NC(=O)CS3)c2c1	0	0	0	0	0	-
Cc1cccc(OCCN2C(=O)C(=O)c3cc(C)ccc32)c1	51	0	0	0	0	49
CC(C)c1cccc(C(C)C)c1NC(=O)CNCC(O)c1ccccc1 (stereo unspecified)	0	0	0	0	0	-
Cc1ccc2oc(=O)c3cc(C(=O)NCCCN4CCCCCC4)sc3c2c1	0	0	0	0	0	-
COC(=O)CC1COc2ccccc2N1C(=O)c1ccc(C(C)(C)C)cc1 (stereo unspecified)	53	0	0	0	0	0
Nc1cc(-c2ccccc2)nn1S(=O)(=O)c1ccc(Br)cc1	0	0	0	0	0	-
CCCN1Cc2cc(OC)ccc2-c2ccccc2S1(=O)=O	0	-	0	0	0	-
O=C(NCCSc1ccccc1)c1ccc(Br)cc1	0	0	0	0	0	-
SMILES	tim23-1 inh	SKKanGAS inh	PfHsp90 set2	TIM10 inh	tim10-1 inh	tim23-1 confirm
S=c1[nH]nc(C2CCCCC2)n1/N=C/c1ccc(Cl)cc1	63	0	0	0	0	0
N#Cc1nc(-c2ccco2)oc1N1CCCC1	0	0	0	0	0	-
c1ccc(Nc2nc(-c3cccs3)cs2)nc1	56.5	0	0	0	0	0
Cc1ccc(Cl)c(NC(=O)COC(=O)c2nn(-c3ccccc3)cc2O)c1Cl	0	-	-	0	0	-
CCOC(=O)N1CCN(C(=O)/C=C/c2ccc(C(C)(C)C)cc2)CC1	0	0	0	0	0	-
Cc1ccc2c(c1)C(=O)C(=O)N2c1ccc(Cl)cc1	66	-	0	0	0	75
CCOc1ccc2nc(Cl)c(/C=C/C(=O)c3ccco3)cc2c1	0	0	-	0	0	-
